Measurements published in the supplement of paper PMC8728848.
Many of the other results were omitted from the sample, so the strongest signals are more common in it than they were.

Tests used:
Assay in all cases: glycan array binding signal (z-score within array); higher = stronger binding
Conditions in all cases: glycan notation: IUPAC condensed, linker removed
[1] = molecular target: Fuc(a1-2)Gal(b1-3)GalNAc(b1-3)Gal
Outline: (§1)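 Glycan array binding is given as a within-array Z-score, which can be read as non-binding when negative. The arrays, 3228 of them, came from the Consortium for Functional Glycomics database and were retained only where the protein sequence was available. Z-scores were averaged across arrays of the same protein sequence at different concentrations or buffers and across linkers.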

[2] = molecular target: Fuc(a1-2)Gal(b1-3)[Fuc(a1-4)]GlcNAc(b1-2)Man(a1-3)[Fuc(a1-2)Gal(b1-3)[Fuc(a1-4)]GlcNAc(b1-2)Man(a1-3)]Man(b1-4)GlcNAc(b1-4)GlcNAc
Outline: as §1

[3] = molecular target: Fuc(a1-2)Gal(b1-3)[Fuc(a1-4)]GlcNAc(b1-3)[Gal(b1-4)GlcNAc(b1-6)]Gal(b1-4)Glc
Outline: as §1

[4] = molecular target: Fuc(a1-2)Gal(b1-4)GlcNAc(b1-3)[Fuc(a1-3)[Gal(b1-4)]GlcNAc(b1-6)]Gal(b1-4)Glc
Outline: as §1

[5] = molecular target: Fuc(a1-2)Gal(b1-4)[Fuc(a1-3)]GlcNAc
Outline: as §1

[6] = molecular target: Fuc(a1-2)Gal(b1-4)[Fuc(a1-3)]GlcNAc(b1-2)[Fuc(a1-2)Gal(b1-4)[Fuc(a1-3)]GlcNAc(b1-4)]Man(a1-3)[Fuc(a1-2)Gal(b1-4)[Fuc(a1-3)]GlcNAc(b1-2)Man(a1-6)]Man(b1-4)GlcNAc(b1-4)GlcNAc
Outline: as §1

[7] = molecular target: Fuc(a1-2)[Gal(a1-3)]Gal(b1-3)GlcNAc(b1-2)Man(a1-3)[Fuc(a1-2)[Gal(a1-3)]Gal(b1-3)GlcNAc(b1-2)Man(a1-6)]Man(b1-4)GlcNAc(b1-4)GlcNAc
Outline: as §1

[8] = molecular target: Fuc(a1-2)[Gal(a1-3)]Gal(b1-4)GlcNAc(b1-6)GalNAc
Outline: as §1

[9] = molecular target: Fuc(a1-2)[GalNAc(a1-3)]Gal
Outline: as §1

[10] = molecular target: Fuc(a1-2)[GalNAc(a1-3)]Gal(b1-3)GalNAc(a1-3)[Fuc(a1-2)]Gal(b1-4)GlcNAc
Outline: as §1

[11] = molecular target: Fuc(a1-2)[GalNAc(a1-3)]Gal(b1-3)GlcNAc(b1-3)GalNAc
Outline: as §1

[12] = molecular target: Fuc(a1-2)[GalNAc(a1-3)]Gal(b1-4)GlcNAc
Outline: as §1

[13] = molecular target: Fuc(a1-2)[GalNAc(a1-3)]Gal(b1-4)GlcNAc(b1-3)[Fuc(a1-2)[GalNAc(a1-3)]Gal(b1-4)GlcNAc(b1-6)]GalNAc
Outline: as §1

[14] = molecular target: Fuc(a1-2)[GalNAc(a1-3)]Gal(b1-4)GlcNAc(b1-6)GalNAc
Outline: as §1

[15] = molecular target: Fuc(a1-2)[GalNAc(a1-4)]Gal(b1-4)GlcNAc
Outline: as §1

[16] = molecular target: Gal(a1-3)Gal(b1-4)GlcNAc
Outline: as §1

[17] = molecular target: Gal(b1-2)Gal
Outline: as §1

[18] = molecular target: Gal(b1-3)GalNAc(b1-3)Gal(a1-4)Gal(b1-4)Glc
Outline: as §1

[19] = molecular target: Gal(b1-3)GlcNAc(b1-2)Man(a1-3)[GlcNAc(b1-4)][Gal(b1-3)GlcNAc(b1-2)Man(a1-6)]Man(b1-4)GlcNAc(b1-4)GlcNAc
Outline: as §1

[20] = molecular target: Gal(b1-3)GlcNAc(b1-3)GalNAc
Outline: as §1

[21] = molecular target: Gal(b1-3)[Fuc(a1-4)]GlcNAc(b1-2)Man(a1-3)[Gal(b1-3)[Fuc(a1-4)]GlcNAc(b1-2)Man(a1-6)]Man(b1-4)GlcNAc(b1-4)[Fuc(a1-6)]GlcNAc
Outline: as §1

[22] = molecular target: Gal(b1-3)[Neu5Ac(a2-6)]GalNAc
Outline: as §1

[23] = molecular target: Gal(b1-4)GalNAc(b1-3)[Fuc(a1-2)]Gal(b1-4)GlcNAc
Outline: as §1

[24] = molecular target: Gal(b1-4)GlcNAc(b1-2)Man(a1-3)[Man(a1-6)]Man(b1-4)GlcNAc(b1-4)GlcNAc
Outline: as §1

[25] = molecular target: Gal(b1-4)GlcNAc(b1-2)Man(a1-6)[GlcNAc(b1-2)Man(a1-3)]Man(b1-4)GlcNAc(b1-4)GlcNAc
Outline: as §1

[26] = molecular target: Gal(b1-4)GlcNAc(b1-3)Gal(b1-3)GlcNAc
Outline: as §1

[27] = molecular target: Gal(b1-4)GlcNAc(b1-3)Gal(b1-4)GlcNAc(b1-2)[Gal(b1-4)GlcNAc(b1-3)Gal(b1-4)GlcNAc(b1-6)]Man(a1-6)[Gal(b1-4)GlcNAc(b1-3)Gal(b1-4)GlcNAc(b1-2)Man(a1-3)]Man(b1-4)GlcNAc(b1-4)GlcNAc
Outline: as §1

[28] = molecular target: Gal(b1-4)GlcNAc(b1-3)Gal(b1-4)GlcNAc(b1-2)[Gal(b1-4)GlcNAc(b1-3)Gal(b1-4)GlcNAc(b1-6)]Man(a1-6)[Gal(b1-4)GlcNAc(b1-3)Gal(b1-4)GlcNAc(b1-2)Man(a1-3)]Man(b1-4)GlcNAc(b1-4)[Fuc(a1-6)]GlcNAc
Outline: as §1

[29] = molecular target: Gal(b1-4)GlcNAc(b1-3)Gal(b1-4)GlcNAc(b1-3)Gal(b1-4)GlcNAc(b1-3)Gal(b1-4)GlcNAc(b1-3)Gal(b1-4)GlcNAc(b1-2)Man(a1-3)[Gal(b1-4)GlcNAc(b1-3)Gal(b1-4)GlcNAc(b1-3)Gal(b1-4)GlcNAc(b1-3)Gal(b1-4)GlcNAc(b1-3)Gal(b1-4)GlcNAc(b1-2)Man(a1-6)]Man(b1-4)GlcNAc(b1-4)[Fuc(a1-6)]GlcNAc
Outline: as §1

[30] = molecular target: Gal(b1-4)GlcNAc(b1-3)[GlcNAc(b1-6)]Gal(b1-4)GlcNAc
Outline: as §1

[31] = molecular target: Gal(b1-6)Gal
Outline: as §1

[32] = molecular target: Gal3S6S(b1-4)GlcNAc
Outline: as §1

[33] = molecular target: Gal6S(b1-4)GlcNAc
Outline: as §1

[34] = molecular target: GalNAc(b1-4)GlcNAc(b1-3)GalNAc(b1-4)GlcNAc
Outline: as §1

[35] = molecular target: GalNAc3S(b1-4)[Fuc(a1-3)]GlcNAc
Outline: as §1

[36] = molecular target: GlcNAc(a1-3)Gal(b1-4)GlcNAc
Outline: as §1

[37] = molecular target: GlcNAc(a1-4)Gal(b1-4)GlcNAc(b1-3)Gal(b1-4)GlcNAc(b1-3)Gal(b1-4)GlcNAc
Outline: as §1

[38] = molecular target: GlcNAc(b1-2)[GlcNAc(b1-4)]Man(a1-3)[GlcNAc(b1-2)Man(a1-6)]Man(b1-4)GlcNAc(b1-4)GlcNAc
Outline: as §1

[39] = molecular target: GlcNAc(b1-3)Gal(b1-4)GlcNAc(b1-3)Gal(b1-4)GlcNAc(b1-2)[GlcNAc(b1-3)Gal(b1-4)GlcNAc(b1-3)Gal(b1-4)GlcNAc(b1-6)]Man(a1-6)[GlcNAc(b1-3)Gal(b1-4)GlcNAc(b1-3)Gal(b1-4)GlcNAc(b1-2)Man(a1-3)]Man(b1-4)GlcNAc(b1-4)[Fuc(a1-6)]GlcNAc
Outline: as §1

[40] = molecular target: GlcNAc(b1-3)Gal(b1-4)GlcNAc(b1-3)Gal(b1-4)GlcNAc(b1-3)Gal(b1-4)GlcNAc(b1-2)[GlcNAc(b1-3)Gal(b1-4)GlcNAc(b1-3)Gal(b1-4)GlcNAc(b1-3)Gal(b1-4)GlcNAc(b1-6)]Man(a1-6)[GlcNAc(b1-3)Gal(b1-4)GlcNAc(b1-3)Gal(b1-4)GlcNAc(b1-3)Gal(b1-4)GlcNAc(b1-2)Man(a1-3)]Man(b1-4)GlcNAc(b1-4)[Fuc(a1-6)]GlcNAc
Outline: as §1

[41] = molecular target: GlcNAc(b1-3)Man
Outline: as §1

[42] = molecular target: GlcNAc(b1-3)[GlcNAc(b1-4)][GlcNAc(b1-6)]GlcNAc
Outline: as §1

[43] = molecular target: GlcNAc(b1-4)GlcNAc(b1-4)GlcNAc(b1-4)GlcNAc(b1-4)GlcNAc(b1-4)GlcNAc
Outline: as §1

[44] = molecular target: Kdn(a2-3)Gal(b1-4)Glc
Outline: as §1

[45] = molecular target: Kdn(a2-6)Gal(b1-4)GlcNAc
Outline: as §1

[46] = molecular target: Man(a1-3)[Man(a1-6)]Man(a1-6)[Man(a1-2)Man(a1-3)]Man(b1-4)GlcNAc(b1-4)GlcNAc
Outline: as §1

[47] = molecular target: Man(a1-3)[Man(a1-6)]Man(a1-6)[Man(a1-3)]Man
Outline: as §1

[48] = molecular target: Man(a1-3)[Man(a1-6)]Man(a1-6)[Man(a1-3)]Man(b1-4)GlcNAc(b1-4)GlcNAc
Outline: as §1

[49] = molecular target: Man(a1-3)[Man(a1-6)]Man(b1-4)GlcNAc(b1-4)[Fuc(a1-6)]GlcNAc
Outline: as §1

[50] = molecular target: Man(a1-6)Man
Outline: as §1

[51] = molecular target: Neu5Ac(a2-3)Gal(b1-3)GlcNAc(b1-2)Man(a1-3)[Neu5Ac(a2-3)Gal(b1-3)GlcNAc(b1-2)Man(a1-6)]Man(b1-4)GlcNAc(b1-4)GlcNAc
Outline: as §1

[52] = molecular target: Neu5Ac(a2-3)Gal(b1-3)GlcNAc(b1-6)GalNAc
Outline: as §1

[53] = molecular target: Neu5Ac(a2-3)[Neu5Ac(a2-6)]GalNAc
Outline: as §1

[54] = molecular target: Neu5Ac(a2-6)Gal(b1-4)GlcNAc(b1-2)Man(a1-3)[Gal(b1-4)GlcNAc(b1-2)Man(a1-6)]Man(b1-4)GlcNAc(b1-4)GlcNAc
Outline: as §1

[55] = molecular target: Neu5Ac(a2-6)Gal(b1-4)GlcNAc(b1-2)Man(a1-3)[Man(a1-6)]Man(b1-4)GlcNAc(b1-4)GlcNAc
Outline: as §1

[56] = molecular target: Neu5Ac(a2-8)Neu5Ac(a2-3)Gal(b1-4)Glc
Outline: as §1

[57] = molecular target: Neu5Ac(a2-8)Neu5Ac(a2-8)Neu5Ac(a2-3)[GalNAc(b1-4)]Gal(b1-4)Glc
Outline: as §1

[58] = molecular target: Neu5Gc(a2-3)Gal(b1-3)GlcNAc
Outline: as §1

B1: PfulAvr4 (Pseudocercospora fuligena) (protein)
chain: HHHHHHDYKDDDDKTYVQDKTPAFVCPAADIKTTKCLGPKDCLYPSPKTCNGYIQCSPADDSYLTGIIHEMPCPSGLLWNDNKKWCDWPENTTCGLVKSAGATEVDATKQGPTPGKYHG
- glycan array binding signal (z-score) [1]: -0.098
- glycan array binding signal (z-score) [2]: 1.42
- glycan array binding signal (z-score) [3]: -0.112
- glycan array binding signal (z-score) [4]: -0.102
- glycan array binding signal (z-score) [5]: -0.091
- glycan array binding signal (z-score) [6]: 0.683
- glycan array binding signal (z-score) [7]: -0.05
- glycan array binding signal (z-score) [8]: -0.112
- glycan array binding signal (z-score) [9]: -0.132
- glycan array binding signal (z-score) [10]: 1.31
- glycan array binding signal (z-score) [11]: -0.06
- glycan array binding signal (z-score) [12]: -0.151
- glycan array binding signal (z-score) [13]: -0.133
- glycan array binding signal (z-score) [14]: -0.129
- glycan array binding signal (z-score) [15]: -0.135
- glycan array binding signal (z-score) [16]: -0.07
- glycan array binding signal (z-score) [17]: -0.01
- glycan array binding signal (z-score) [18]: -0.044
- glycan array binding signal (z-score) [19]: 0.682
- glycan array binding signal (z-score) [20]: -0.105
- glycan array binding signal (z-score) [21]: 0.612
- glycan array binding signal (z-score) [22]: 0.215
- glycan array binding signal (z-score) [23]: -0.141
- glycan array binding signal (z-score) [24]: 1.71
- glycan array binding signal (z-score) [25]: -0.136
- glycan array binding signal (z-score) [26]: -0.04
- glycan array binding signal (z-score) [27]: 1.38
- glycan array binding signal (z-score) [28]: -0.13
- glycan array binding signal (z-score) [29]: 0.048
- glycan array binding signal (z-score) [30]: 1.21
- glycan array binding signal (z-score) [31]: -0.156
- glycan array binding signal (z-score) [32]: 0.034
- glycan array binding signal (z-score) [33]: -0.128
- glycan array binding signal (z-score) [34]: -0.127
- glycan array binding signal (z-score) [35]: -0.134
- glycan array binding signal (z-score) [36]: -0.093
- glycan array binding signal (z-score) [37]: -0.059
- glycan array binding signal (z-score) [38]: -0.053
- glycan array binding signal (z-score) [39]: -0.049
- glycan array binding signal (z-score) [40]: -0.07
- glycan array binding signal (z-score) [41]: 0.804
- glycan array binding signal (z-score) [42]: -0.124
- glycan array binding signal (z-score) [43]: 23.3
- glycan array binding signal (z-score) [44]: 0.189
- glycan array binding signal (z-score) [45]: 0.004
- glycan array binding signal (z-score) [46]: 0.011
- glycan array binding signal (z-score) [47]: -0.076
- glycan array binding signal (z-score) [48]: -0.097
- glycan array binding signal (z-score) [49]: -0.095
- glycan array binding signal (z-score) [50]: -0.118
- glycan array binding signal (z-score) [51]: 1.27
- glycan array binding signal (z-score) [52]: -0.082
- glycan array binding signal (z-score) [53]: -0.131
- glycan array binding signal (z-score) [54]: 3.32
- glycan array binding signal (z-score) [55]: -0.088
- glycan array binding signal (z-score) [56]: -0.074
- glycan array binding signal (z-score) [57]: -0.132
- glycan array binding signal (z-score) [58]: -0.161
